In the library only some 8.7% were active in any assay of this set; here they are far more common.
Sfp inh: qHTS Assay for Inhibitors of Bacillus subtilis Sfp phosphopantetheinyl transferase (PPTase). Biochemical Sfp PPTase activity, qHTS. Potency, µM, actives largely listed as inhibitors. 3.5% of 310,000 active. AID 1490, 2009;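 note: the enzyme is Sfp with the accession as filed and its product quenches rhodamine fluorescence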
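Step 1, compound plus 15 nM Sfp-PPTase, 15 min, room temperature. Step 2, add rhodamine-CoA (5 uM) and BHQ-2-YbbR (12.5 uM). Step 3, read 525/598 nm fluorescence at 0 and 30 min.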
G9a block: qHTS Assay for Inhibitors of Histone Lysine Methyltransferase G9a. Histone-lysine N-methyltransferase EHMT2 (Homo sapiens), Q96KQ7. G9a H3K9 monomethylation, AlphaScreen, 2 h. Potency, µM (highest dose often 102 µM), most hits filed as inhibitors. 8.8% of 350,000 active. AID 504332, 2011; note: nearly all actives have a fitted effect of over 75% in size
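AlphaScreen read-out: biotin-H3K9 peptide (500 nM) methylation by 20 nM enzyme with 20 uM SAM, 2 h at room temperature after 15 min compound preincubation; anti-monomethyl H3K9 antibody plus donor/acceptor beads, 10 min dark.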
ALOX12 inh: Primary qHTS assay for inhibitors of human arachidonate 12S-lipoxygenase (ALOX12): Round 2. Polyunsaturated fatty acid lipoxygenase ALOX12 (Homo sapiens), P18054. purified 12hLO, xylenol orange hydroperoxide absorbance. Potency, µM (highest dose often 108 µM), most hits filed as inhibitors. 1.1% of 580,000 active. AID 1671190, 2021
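Purified human 12hLO at 150 nM in 25 mM Hepes, 0.01% Triton X-100, pH 7.0, preincubated 15 min at room temperature with compound. Reaction started with 40 uM arachidonic acid, 30 min at room temperature. Hydroperoxide measured by Fe-xylenol orange, 573/405 nm absorbance ratio.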
JMJD2A Tudor: qHTS Assay for Inhibitors of JMJD2A-Tudor Domain; Lysine-specific demethylase 4A (Homo sapiens), O75164; AlphaScreen JMJD2A-Tudor / H3K4me3 peptide binding; Potency, µM (highest dose often 114 µM), usual class: inhibitors; 4.4% of 390,000 active; note: nearly all actives have a fitted effect of over 50% in size
HP1b chromo inh: HTS for Inhibitors of HP1-beta Chromodomain Interactions with Methylated Histone Tails; 0.56% of 390,000 active; Potency, µM (titrated, usually from 114 µM), most hits filed as inhibitors; Chromobox protein homolog 1 (Homo sapiens), P83916; AlphaScreen HP1-beta / biotin-H3K9me3 peptide binding; note: nearly all actives have a fitted effect of over 70% in size
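AlphaScreen: HP1-beta (50 nM) preformed 30 min with biotin-H3(1-18)K9me3 peptide (50 nM) in PBS pH 7.4, 0.01% Tween-20. Compound added for 30 min at RT, then streptavidin donor/nickel chelate acceptor beads (10 ug/mL) for 30 min.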
BAZ2B block: qHTS Assay for Inhibitors of BAZ2B | 4.4% of 360,000 active | Potency, µM (top dose mostly 114 µM), hits mostly inhibitors | AlphaScreen BAZ2B-H3K14Ac peptide displacement; note: nearly all actives have a fitted effect of over 60% in size
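Inhibition is scored as reduced AlphaScreen emission. The BAZ2B/b-H3(5-23)K14Ac complex (50 nM each) in PBS pH 7.4, 0.01% Tween-20 meets compound (up to 110 uM) for 30 min at RT before bead addition.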
Hits are given with their value; n = inactive; u = inconclusive; x = no result shown; ! = not confirmed by another sample; [ ] = dose if it differs, or a comment. Calls come from the whole dose curve; as a rule, active = well fitted curve in the direction sought with a large enough effect; inconclusive = small, poorly fitted or top-dose-only effect, or another doubt; inactive = no such curve, though single readings can be large; an effect the other way counts as inactive or inconclusive.

SMILES | Sfp inh | G9a block | ALOX12 inh | JMJD2A Tudor | HP1b chromo inh | BAZ2B block
O=C1C=C(c2c(O)ccc3ccccc23)c2ccccc2C1=O | x | x | 45µM | 40µM | 25µM | x
COc1ccc(Nc2nc(N)nc(CN3CCC(C)CC3)n2)cc1 | n | 20µM | n | n | n | n
CN1CCN(C(=S)c2ccc(N(C)C)cc2)CC1 | n | u | n | n | u | n
S=c1[nH]nc(C2COc3ccccc3O2)o1 (stereo unspecified) | n | 31.6µM | n | n | n | n
CC1CN(Cc2ccccn2)CCC1=O (stereo unspecified) | n | 7.94µM | n | n | n | n
CCCC(=O)Nc1ccc(C(N)=O)cc1 | n | n | n | n | n | n
OCc1ccccc1NC(=S)Nc1cccnc1 | n | n | n | n | n | n
CN(C)C(=O)CCc1c(-c2ccc(F)cc2)[nH]c2ccccc12 | x | x | n | x | x | x
O=C1C=CC(=O)C(CNc2ccc(C(=O)OCc3ccccc3)cc2)=C1 | x | x | 15.8µM | 39.8µM | 39.8µM | x
Cc1cc(C)c[n+](CC(=O)c2ccc(NC(=O)c3ccccc3)cc2)c1 | n | x | n | n | n | n
NC(=O)c1sc2nc(-c3ccccc3)ccc2c1N | n | x | u | n | n | n
Cc1ccc(S(=O)(=O)C/N=C(/NC(=S)N(c2ccccc2)c2ccccc2)c2ccccc2)cc1 | 31.6µM | 10µM | u | u | n | n
N#Cc1ccc[n+](CC(=O)c2ccc(NC(=O)c3ccccc3)cc2)c1 | n | 44.7µM | u | n | n | n
O=C1NC2(CCN(Cc3ccsc3)CC2)COc2ccccc21 | x | x | 45µM | x | x | x
O=C(Oc1cc(=O)oc2c1c(=O)n1c3c(cccc23)CC1)c1ccc(F)cc1 | n | x | n | n | n | u
CCOC(=O)CC1=C(C(=O)OCC)C(c2ccc(OC)cc2OC)C(C#N)=C(N)O1 (stereo unspecified) | 79.4µM | 56.2µM | n | n | n | n
O=C(O)CSc1nc2sc3c(c2c(=O)n1-c1ccccc1)CCC3 | n | u | n | u | n | n
O=C(c1cc(COc2ccc(F)cc2Cl)on1)N1CCCCCC1 | n | n | n | n | n | n
CC(C)(C)c1cc(NC(=O)CS(=O)(=O)c2ccc(F)cc2)on1 | x | x | n | x | x | x
CS(=O)(=O)Nc1cccc(-c2cnc3ccccc3n2)c1 | n | 45µM | n | n | n | n
CC(C)CC(=O)Nc1nnc2n1CCS2 | x | u | n | n | n | n
COc1ccc2c(CN3CCN(c4ccccc4)CC3)cc(=O)oc2c1 | x | x | n | x | x | x
FC(F)(F)c1ccc(Cl)c(N/N=C/c2ccccc2Cl)c1 | x | x | 35.5µM | x | x | x
CC1(OC(=O)CCc2ccccc2)C(=O)C=C2C=C(c3ccsc3)OC=C2C1=O (stereo unspecified) | n | u | x | x | x | 50.1µM
COc1cc(Cl)c(C)cc1N1C(=O)CN(Cc2ccccc2)C1=S | u | 35.5µM | u | n | n | n
SMILES | Sfp inh | G9a block | ALOX12 inh | JMJD2A Tudor | HP1b chromo inh | BAZ2B block
COc1ccccc1NC(=O)N1CCC(Oc2ncccc2C(=O)N2CCOCC2)C1 (stereo unspecified) | x | x | n | x | x | x
O=C(/C=C/c1ccc([N+](=O)[O-])cc1)/C=C/c1ccco1 | 50µM | 10µM | 18µM | x | x | 28µM
Cc1c(C(=O)N[C@H]2[C@H]3CCO[C@H]3[C@@H]2N(C)C)[nH]c2c(F)cccc12 | x | x | n | x | x | x
CCc1ccccc1NC(=O)N1CCC(N(CCC(C)C)C2CCOCC2)CC1 | x | x | n | x | x | x
CCN(CC)CCOC(=O)C(Cc1ccco1)Cc1cccc2ccccc12 (stereo unspecified) | x | x | n | 13µM | u | x
Cc1cccc(NC(=O)CSc2nc(-c3ccco3)nc3cc(=O)[nH]n23)c1 | x | n[12.7 µM] | n | n | n | 79.4µM
CCOC(=O)N1CCc2c(sc(NCc3sccc3C)c2C(=O)Nc2ccccc2OCC)C1 | x | 8.9µM | u | u | n | n
O=S(=O)(c1cccc(Cl)c1)N1CN(CC2CCCO2)c2nc3ccccc3nc21 (stereo unspecified) | n | x | u | n | n | u
COc1ccc(-c2csc(N3CCN(C(=O)c4ccco4)CC3)n2)cc1 | n | 45µM | n | u | u | u
O=C1C(=O)N(CCCO)C(c2ccc(Br)cc2)/C1=C(\O)c1ccc(Br)cc1 (stereo unspecified) | n | u | 35.5µM | n | n | n
O=C1c2cccc(O)c2C(=O)c2c(O)cccc21 | 28µM! | 7.9µM | n | x | x | u
c1ccc(-c2cc(-c3ccncc3)nc3ccc4ccccc4c23)cc1 | 56.2µM | n | n | n | n | n
Cc1ccc(Cl)cc1NC(=O)c1nc2ccccc2nc1N1CCN(C)CC1 | x | x | n | x | x | x
O=C1c2ccccc2NC(c2cccc([N+](=O)[O-])c2)N1CCc1ccccc1 (stereo unspecified) | n | 45µM | u | u | n | u
O=S(=O)(NCc1ccnc(N2CCOCC2)c1)c1ccc(Cl)cc1C(F)(F)F | x | x | n | x | x | x
